Results as given in PubChem BioAssay (NCI).
This is part of a sample that, as a whole, favours compounds with a hit. Of some 83,000 tested, about 20% had one in any assay.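 Single-concentration screen, 48 h exposure, 96-well plates. Endpoint: percent growth. Below 10 = active.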 Values without a mark were called inactive. Activity calls are given as the source filed them.

The compounds below were run on HL-60(TB) leukemia (assay: NCI-60 one-dose screen, 48 h (100 = growth as untreated, 0 = no growth, -100 = all killed)). Settings: 10 µM unless noted.
`CC/C(=C(/c1ccc(Cl)cc1)c1ccc(OCCN2CCCCC2)cc1)c1ccc(OC)cc1` gave a growth of 24%. `CC1=NN(c2cccc(S(N)(=O)=O)c2)C(=O)C1` was tested, and the growth was 124%. Work on `CC(=O)OC[C@]12CC[C@@H]([C@@H](C)c3nnc(-c4ccncc4)o3)[C@@H]1[C@H]1CC[C@@H]3[C@@]4(C)CC[C@H](OC(C)=O)C(C)(C)[C@@H]4CC[C@@]3(C)[C@]1(C)CC2` yielded a growth of 61.1%. With `CC(C)CC(=O)Nc1n[nH]c2c1CN(C(=O)C1CCN(C)CC1)C2(C)C` the growth was -26.2% (active). With `CC(C)c1ccc(-c2cnc3nonc3n2)cc1` the growth was -18.3% (active). `COc1ccc(OC)c(-c2cn3nc(-c4c[nH]c5ccc(Br)cc45)sc3n2)c1` gave a growth of 86.3%. `N#CCNc1ccc(C(=O)O)cc1` was tested, and the growth was 99.2%. With `Cc1cccc(-c2nc(N(C)c3ccc4ncsc4c3)c3ccccc3n2)n1` the growth was 50.4%. For `CCOc1cccc(C2CC(=O)Nc3cc4c(cc32)OCO4)c1` (stereo not given), the growth was 90.7%. `O=C(Nc1nc2c(C(F)(F)F)cccc2s1)c1cc(Cl)ccc1O` was tested, and the growth was -38.8% (active). Compound `Cc1ccc(NS(=O)(=O)c2ccc3c(c2)C2OCCC2C(c2ccc(C(=O)C(C)C)cc2)N3)cc1C` (stereo not given) has a growth of 20.4%. For `CC1=C2[C@@H](CC1)[C@]1(C)O[C@@](C3CCNCC3)(C[C@H]1OC(=O)CO)[C@H]2OC(=O)/C=C/c1ccccc1`, the growth was 97.1%. With `O=C(Nc1ncc(Cc2cccc(C(F)(F)F)c2)s1)c1ccc(-n2cnnn2)cc1` the growth was 70.8%. For `c1ccc2sc(SCCCn3ccnc3)nc2c1`, the growth was 110%. Work on `Cc1cc(N/N=C/c2nc(-c3ccccc3)oc2C)c2cc(Br)ccc2n1` yielded a growth of 80%. `N#CCC1=NC(c2cccs2)=Nc2ccccc2S1` was tested, and the growth was 90.9%. In the case of `CCc1ccc(C2=C/C(=C/c3ccccc3)C(=O)N2CCc2ccc(S(N)(=O)=O)cc2)cc1`, the growth is reported as 100%. `CN(Cc1cnc2nc(N)nc(N)c2n1)c1ccc(C(=O)N[C@@H](CCc2nn[nH]n2)c2nn[nH]n2)cc1` showed a growth of 31.9%. For `O=C(N/N=C/c1ccc(Cl)cc1)c1ccc(Cc2n[nH]c(=O)c3cccnc23)cc1`, the growth was 100%. In the case of `Cc1cc2c(C#N)n3c(c2cc1C)C(=O)C(c1ccccc1)Oc1ccccc1-3` (stereo not given), the growth is reported as 36.3%. `Cc1cccc(C)c1NC(=O)CSC(=S)N1CCN(CCOCCO)CC1` showed a growth of 88.7%. For `COc1ccc(OC)c2c1CCC1(C2)NC(=O)NC1=O` (stereo not given), the growth was 111%. In the case of `COc1cccc(-c2nc(-c3ccc(NC(=O)OC(C)C)cc3)[nH]c2-c2ccnc(Br)c2)c1`, the growth is reported as -39.9% (active). `CCOC(=O)C1=C(C)N=C2Sc3cccc(OC)c3N2[C@H]1c1ccccn1` gave a growth of 105%. For `CC(=O)/C(=C\c1ccc(Cl)cc1)c1ccccc1`, the growth was -16.2% (active). `Cc1ccc(O)c(N2C(=NCc3ccco3)NS(=O)(=O)c3cnccc32)c1` was tested, and the growth was 114%. Work on `CC1CCCCN1S(=O)(=O)c1ccc(CN=C=S)cc1` (stereo not given) yielded a growth of 75.9%. For `N=c1nc(N)ncn1-c1ccccc1`, the growth was 110%. Work on `COc1ccc(Cn2cc(C(=O)Nc3cccnc3Nc3ccccc3)nn2)cc1` yielded a growth of 104%. `COC1=CC(c2ccc[nH]2)=N/C1=C\c1[nH]c(C)c(CC(=O)OCc2ccccc2)c1C` was tested, and the growth was -29.2% (active). For `FC(F)(F)c1cc(-c2nnc3n2N=C(Cl)CS3)cc(C(F)(F)F)c1`, the growth was 93.2%. Compound `O=c1oc2ccc(F)cc2c(=O)n1-c1ccc(F)cc1F` has a growth of 16.7%. `N#Cc1c(-c2cccc(Cl)c2)cc(-c2cccnc2)[nH]c1=O` gave a growth of 66.9%. In the case of `CN(C)c1ccc(/C=C(\C#N)c2nc3ccccc3n2C)cc1`, the growth is reported as 1.21% (active). With `O=C(O)CCCc1cnc2c3sccc3nc(SCc3c(Cl)cccc3Cl)n12` the growth was -26.5% (active). `C[C@H](CCC[C@H](C)OS(=O)(=O)c1ccccc1)OS(=O)(=O)c1ccccc1` was tested, and the growth was 119%. Work on `CCCNC(=O)c1ccc(S(N)(=O)=O)cc1` yielded a growth of 133%. `C=C1CC/C=C(\C)C(=O)C[C@@H]2[C@@H]1CC2(C)C` showed a growth of 105%. For `C/C(=N\NC(=O)c1ccccc1N)c1ccccc1O`, the growth was 40.8%. `COc1cc(-c2cc(/C=C/C(=O)c3ccc(Cl)c(Cl)c3)[nH]n2)cc(OC)c1OC` showed a growth of 87.3%.
